An excerpt weighted towards active compounds, which were near 12% of everything screened.
Sfp inh: blocks B. subtilis Sfp PPTase activity. Biochemical Sfp PPTase activity, qHTS. AID 1490. actives 3.5% (n = 310,000). Q9F4F7. Potency, µM, without a hit: largest response in the series, negative = inhibition, hits mostly inhibitors;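 further: the enzyme is Sfp with the accession as filed and its product quenches rhodamine fluorescence; 0% = enzyme reaction without inhibitor and -100% = no enzyme wells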
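Step 1, compound plus 15 nM Sfp-PPTase, 15 min, room temperature. Step 2, add rhodamine-CoA (5 uM) and BHQ-2-YbbR (12.5 uM). Step 3, read 525/598 nm fluorescence at 0 and 30 min.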
G9a inh: G9a (human) methyltransferase inhibition. G9a H3K9 monomethylation, AlphaScreen, 2 h. Potency, µM (doses to about 102 µM), for inactives: at the top dose activity, negative = inhibition, usual class: inhibitors. actives 8.8% (n = 350,000). AID 504332; further: on the % scale 0 is the no-effect control and ±100 the full control effect; nearly all actives have a fitted effect of over 75% in size
Target sequence (Q96KQ7 913-1193 limits assumed): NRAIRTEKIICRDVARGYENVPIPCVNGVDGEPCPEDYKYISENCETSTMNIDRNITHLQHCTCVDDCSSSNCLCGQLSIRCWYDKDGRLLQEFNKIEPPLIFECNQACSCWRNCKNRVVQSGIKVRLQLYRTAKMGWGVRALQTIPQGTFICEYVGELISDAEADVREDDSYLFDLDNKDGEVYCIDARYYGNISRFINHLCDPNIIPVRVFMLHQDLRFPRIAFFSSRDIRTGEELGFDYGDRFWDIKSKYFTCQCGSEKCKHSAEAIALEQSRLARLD
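Readings reflect AlphaScreen signal from monomethyl-H3K9 antibody detection. HMT at 20 nM; substrate b-H3K9 500 nM; cofactor SAM 20 uM; 2 h RT reaction; compounds tested as titrations in qHTS with 15 min preincubation.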
HP1b chromo inh: inhibitors of HP1-beta chromodomain binding to methylated histone tails. AlphaScreen HP1-beta / biotin-H3K9me3 peptide binding. actives 0.56% (n = 390,000). AID 540317. Potency, µM (highest dose often 114 µM), for the others: at the highest dose activity change, negative = inhibition, most hits filed as inhibitors. P83916; further: nearly all actives have a fitted effect of over 70% in size
Target sequence (P83916 whole entry, looked up): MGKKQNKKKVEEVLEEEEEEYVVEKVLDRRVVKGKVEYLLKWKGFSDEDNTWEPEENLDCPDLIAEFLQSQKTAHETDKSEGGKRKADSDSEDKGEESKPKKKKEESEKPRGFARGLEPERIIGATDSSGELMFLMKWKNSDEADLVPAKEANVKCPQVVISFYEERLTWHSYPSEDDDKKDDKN
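HP1-beta protein (50 nM final) preincubated 30 min at room temperature with biotinylated H3(1-18)K9me3 peptide (50 nM) in PBS pH 7.4, 0.01% Tween-20, then compound added for 30 min. AlphaScreen streptavidin donor/nickel chelate acceptor beads (10 ug/mL final), 30 min dark, luminescence read.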
L3MBTL1 block: L3MBTL1 (human) inhibition; Potency, µM (series often up to 57.1 µM), inactives show top-dose activity, negative = inhibition, usual class: inhibitors; AlphaScreen L3MBTL1–H3K9me1 peptide binding; Q9Y468; AID 485360; actives 0.66% (n = 230,000); further: on the % scale 0 is the no-effect control and ±100 the full control effect; nearly all actives have a fitted effect of over 60% in size
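Displacement of a biotinylated histone H3(1-15) peptide monomethylated at Lys9 (75 nM) from L3MBTL1 (50 nM) was measured by AlphaScreen after a 30 min room-temperature compound incubation; cefsulodin titration served as intraplate control.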
BAZ2B inh: blocks human BAZ2B. AlphaScreen BAZ2B-H3K14Ac peptide displacement. actives 4.4% (n = 360,000). AID 504333. Q9UIF8. Potency, µM (doses to about 114 µM), for the others: top-dose activity change, negative = inhibition, hits mostly inhibitors; further: on the % scale 0 is the no-effect control and ±100 the full control effect; nearly all actives have a fitted effect of over 60% in size
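Protein-peptide AlphaScreen: BAZ2B 50 nM, b-H3K14Ac 50 nM, 1x PBS pH 7.4 + 0.01% Tween-20. Preincubation 30 min RT; cpd 30 min RT (top 110 uM); beads 20 min RT, light-protected.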
JMJD2A Tudor: blocks the human JMJD2A Tudor domain | O75164 | AlphaScreen JMJD2A-Tudor / H3K4me3 peptide binding | Potency, µM (titrated, usually from 114 µM), for the others: at the highest dose activity change, negative = inhibition, hits mostly inhibitors | actives 4.4% (n = 390,000); further: on the % scale 0 is the no-effect control and ±100 the full control effect; nearly all actives have a fitted effect of over 50% in size
Active calls of the source: *; ? = inconclusive; / = no result given; [ ] = remark or other dose. The call rests on the fitted dose curve; in most records, active means well fitted curve in the direction sought with a large enough effect; inconclusive means small, poorly fitted or top-dose-only effect, or another doubt; inactive means no such curve, though single readings can be large; an effect the other way counts as inactive or inconclusive. Potency means the concentration at half of the fitted maximal effect.

SMILES	Sfp inh	G9a inh	HP1b chromo inh	L3MBTL1 block	BAZ2B inh	JMJD2A Tudor
CCc1cccc(NC(=O)CCc2c(C)nc3c(c2C)c(=O)n(C)c(=O)n3C)c1	/	-33.9%[59 µM]	21.0%	/	-5.2%	-7.1%
COc1ccc(-c2cc(-c3cc(OC)ccc3O)[nH]n2)cc1	-10.5%	-6.9%[59 µM]	?	/	?	28.2µM*
CCc1ccc(/C=N/N2CCN(c3ccccn3)CC2)cc1	13.3%	-28.2%	24.9%	-19.9%	-24.1%	-27.2%
Cc1nnsc1C(=O)Oc1ccc(C#N)cc1	/	15.8µM*	17.2%	/	?	89.1µM*
Cc1nn(C)c(C)c1CS(=O)(=O)c1ccccc1	-2.9%	50.1µM*	35.2%	/	-5.7%	-11.0%
CC(=O)N1CCC2(CC1)C/C(=N\NC(=S)Nc1ccc(C)cc1)c1cc(O)ccc1O2	1.0%	39.8µM*	-22.9%	/	?	?
Cc1cccc(-c2ccc(NC(=O)C3CCN(CC4CC4)CC3)cc2)c1	1.3%	/	22.0%	-2.0%	-4.8%	-26.9%
S=c1[nH]nc(-c2cc(-c3ccccc3)n[nH]2)n1/N=C/c1ccc(Cl)c(Cl)c1	-24.0%	?	128.7%	-17.5%	44.7µM*	50.1µM*
O=C(Cc1ccccc1)NNc1c2ccccc2nc2ccccc12	2.1%	-25.8%	10.5%	-22.0%	?	-18.9%
O=C(CSc1nnc(-c2cccs2)o1)Oc1ccccc1Cl	/	-32.0%[59 µM]	42.2%	/	0.6%	-5.3%
Oc1ccc(C2C[C@H]3CC[C@@H]2C3)cc1O (some centres not stated)	22.4µM*	1µM*	79.4µM*	/	?	20µM*
CCCS(=O)(=O)N1CCC(C(=O)NCCOC)CC1	/	0.8%[59 µM]	23.1%	/	1.4%	-16.2%
Cc1ccc(N2C(=O)[C@@H]3[C@H](C2=O)C2c4ccccc4C=CN2[C@@H]3C(=O)c2ccco2)c(C)c1 (some centres not stated)	?	5.8%[2.33 µM]	-25.9%	-8.7%	-33.2%	?
COc1ccc(CNC(=O)Cn2cc(C(F)(F)F)ccc2=O)cc1	-7.7%	50.1µM*	15.6%	-3.4%	12.2%	-11.5%
CCC(Nc1ccc(OC)cc1)C(=O)N/N=C/c1ccc([N+](=O)[O-])cc1 (configuration not stated)	-0.7%	?	-19.8%	-5.7%	44.7µM*	?
O=C(O)C1=C[C@@H](c2ccc(F)cc2)C[C@@H](OCCCCO)O1	9.3%	?	20.9%	/	79.4µM*	?
COc1cc(/C=C2/SC(=S)N(CC(=O)O)C2=O)ccc1OC(=O)c1cccs1	?	50.1µM*	?	/	?	?
Cc1ccc(CNC(=O)c2ccc(S(=O)(=O)N3CCCCC3)cc2)cc1	/	-6.3%	22.2%	5.1%	4.9%	-21.4%
Cc1nc(NS(=O)(=O)c2ccc(Cl)s2)c2c3c(sc2n1)CCCC3	23.5%	50.1µM*	18.2%	/	-29.1%	-26.2%
CCc1nnc(NC(=O)CN2CC(C)OC(C)C2)s1 (configuration not stated)	-2.9%	14.4%	13.5%	4.2%	-2.9%	-1.4%
Nc1nc(SCC(=O)N2N=C3/C(=C/c4ccco4)CCCC3C2c2ccco2)n[nH]1 (configuration not stated)	-12.4%	?	-8.0%	/	50.1µM*	-32.9%
O=C(NCc1ccc(CNC(=O)c2ccco2)cc1)c1ccco1	8.6%	43.7%	35.1%	/	-8.7%	7.1%
NS(=O)(=O)c1cccc(NC(=O)CCCNC(=O)c2ccc(Cl)cc2)c1	14.0%	18.8%	18.3%	/	-9.8%	-9.6%
O=c1[nH]c2ccccc2c2ccccc12	5.9%	15.6%[12.7 µM]	27.6%	1.3%	-13.5%	-14.9%
O=C(Nc1cccc(C(F)(F)F)c1)Oc1ccc(Cl)c2cccnc12	20.4%	132.1%	2.5%[57 µM]	25.1µM*	17.8µM*	39.8µM*
SMILES	Sfp inh	G9a inh	HP1b chromo inh	L3MBTL1 block	BAZ2B inh	JMJD2A Tudor
COC(=O)NC(CCc1ccccc1)C(C(C)=O)C(=O)OC (configuration not stated)	5.5%	/	/	/	/	/
CCOC(=O)C1CCN(S(=O)(=O)CCNC(=O)c2ccccc2)CC1	/	2.1%	27.9%	3.8%	-5.4%	-7.5%
CCN(CC)c1ccc(/C=N/Nc2nc(C)cc(C)n2)cc1	16.7%	?	-9.7%	-18.4%	?	?
CCc1ccccc1N1CC(c2nc3ccccc3n2Cc2cccc(C)c2)CC1=O (configuration not stated)	/	1µM*	7.9%	/	-23.0%	-32.6%
CC(C)S(=O)(=O)c1csc(C(=O)NN)c1Cl	?	44.7µM*	32.1%	3.1%	-9.1%	-10.1%
CSc1ccccc1NC(=O)Cn1nc([N+](=O)[O-])cc1C	56.2µM*	28.2µM*	33.4%	-19.4%	-1.9%	-21.5%
O=c1ccc2c(OCCCCOc3ccccc3)c3ccoc3cc2o1	-6.9%	/	/	/	/	/
CC(=O)c1c(C)[nH]c(C2=NNC(=NC(C)(C)C)SC2)c1C	22.4µM*	31.6µM*	27.0%	-1.7%	/	-14.6%
c1ccc(-c2nn3c(Cn4nnc5ccccc54)nnc3s2)cc1	-99.8%	3.16µM*	?	-0.7%	1.4%	?
CC1=C(C(=O)OC2CCCC2)C(c2ccccc2C(F)(F)F)CC(=O)N1 (configuration not stated)	/	-5.0%[59 µM]	31.7%	/	0.2%	-4.8%
Cc1cc2oc(=O)c(CC(=O)NCCc3ccccc3F)c(C)c2c2occ(C(C)(C)C)c12	/	-26.2%[59 µM]	19.8%	/	-24.6%	-21.4%
CCOc1ccccc1N1CCN(Cc2ccc(OC)c(OC)c2OC)CC1	-11.9%	?	?	-8.4%	?	3.98µM*
COc1ccc(CN(CC2CCCO2)S(=O)(=O)c2ccc(-n3cnnn3)c(OC)c2)cc1 (configuration not stated)	8.3%	-2.5%	30.9%	-2.9%	-10.8%	-4.3%
Nc1cc(=O)[nH]c(SCC(=O)N2N=C(c3ccc4ccccc4c3)CC2c2ccccc2)n1 (configuration not stated)	21.0%	-25.6%[12.7 µM]	-4.4%	/	?	?
Nc1ccc(SCc2cccnc2)cc1	-8.2%	44.7µM*	-1.9%	/	21.3%	-17.7%
CCCCCN1C(C(=O)c2ccccc2)=C(NC(=O)c2ccccc2Cl)c2ccccc2S1(=O)=O	/	-26.7%[59 µM]	21.5%	/	-0.2%[57.1 µM]	-27.5%
OCc1cccnc1	8.9%	31.9%[59 µM]	/	/	/	/

Screening results deposited in PubChem BioAssay by National Center for Advancing Translational Sciences (NCATS).
